{"source": "the antibiotic and cytotoxicity screens of Wong et al. (2023)", "note": "In all, about 39,000 compounds went through this assay and about 3,300 (8.5%) were called active. What follows is part of a selection rich in actives, with near analogues and random picks from the rest."}
{"tested_on": "HepG2", "test": "cytotoxicity call (relative viability < 0.9)", "conditions": "10 µM"}
{"smiles": "CO[C@@H]1CN(C)C(=O)c2cc(NC(=O)NC(C)C)ccc2OC[C@H](C)N(Cc2ccc(-c3ccccn3)cc2)C[C@H]1C", "cytotoxicity call": "inactive"}
{"smiles": "C[C@H](CCC(=O)NCCS(=O)(=O)O)[C@H]1CC[C@H]2[C@@H]3[C@H](O)C[C@@H]4C[C@H](O)CC[C@]4(C)[C@H]3C[C@H](O)[C@]12C", "cytotoxicity call": "inactive"}
{"smiles": "COc1ccc(NC(=O)Nc2ccc3c(c2)C(=O)N([C@@H](C)CO)C[C@@H](C)[C@@H](CN(C)CC2CCCCC2)OCCCC[C@H](C)O3)cc1", "cytotoxicity call": "inactive"}
{"smiles": "C[C@@H]1CN([C@@H](C)CO)C(=O)Cc2cc(NC(=O)Nc3cccc4ccccc34)ccc2O[C@@H]1CN(C)Cc1ccc(Cl)c(Cl)c1", "cytotoxicity call": "active"}
{"smiles": "C[C@@H]1CCCCO[C@H](CN(C)S(=O)(=O)c2ccc(F)cc2)[C@@H](C)CN([C@@H](C)CO)C(=O)c2cc(NC(=O)Nc3cccc4ccccc34)ccc2O1", "cytotoxicity call": "inactive"}
{"smiles": "C[C@H](CO)N1C[C@H](C)[C@H](CN(C)Cc2cccc(F)c2)OCc2ccccc2-c2c(n(C)c3ccccc23)C1=O", "cytotoxicity call": "active"}
{"smiles": "Cc1cn([C@H]2C[C@H](O)[C@@H](CO)O2)c(=O)[nH]c1=O", "cytotoxicity call": "inactive"}
{"smiles": "C[C@H](CO)N1C[C@H](C)[C@H](CN(C)C(=O)c2cccc(F)c2)Oc2cc(C#CC3CC3)ccc2S1(=O)=O", "cytotoxicity call": "inactive"}
{"smiles": "Cc1noc(C)c1NC(=O)N(C)C[C@H]1Oc2ccc(NC(=O)NC(C)C)cc2CC(=O)N([C@@H](C)CO)C[C@H]1C", "cytotoxicity call": "inactive"}
{"smiles": "C[C@@H]1CN([C@@H](C)CO)C(=O)c2cccc(NC(=O)Nc3ccc(C(F)(F)F)cc3)c2O[C@H]1CN(C)Cc1ccc(Cl)c(Cl)c1", "cytotoxicity call": "active"}
{"smiles": "COc1ccc(S(=O)(=O)Nc2ccc3c(c2)C(=O)N([C@H](C)CO)C[C@@H](C)[C@@H](CN(C)S(=O)(=O)c2ccc(Cl)cc2)OCCCC[C@@H](C)O3)cc1", "cytotoxicity call": "inactive"}
{"smiles": "C[C@@H]1CN([C@H](C)CO)C(=O)c2cc(NC(=O)Nc3ccccc3)ccc2O[C@@H]1CN(C)Cc1ccc(Oc2ccccc2)cc1", "cytotoxicity call": "active"}
{"smiles": "CN[C@H]1CN(c2ccc3c(=O)c(C(=O)O)cn(-c4nccs4)c3n2)C[C@@H]1OC", "cytotoxicity call": "inactive"}
{"smiles": "C[C@@H]1CN([C@@H](C)CO)C(=O)c2cccc(NS(=O)(=O)c3cccs3)c2O[C@H]1CN(C)Cc1ccc(Cl)c(Cl)c1", "cytotoxicity call": "inactive"}
{"smiles": "C[C@@H]1CN([C@H](C)CO)C(=O)Cc2cc(NC(=O)CCC(F)(F)F)ccc2O[C@@H]1CN(C)Cc1ccc(C(=O)Nc2ccccc2N)cc1", "cytotoxicity call": "inactive"}
{"smiles": "C[C@@H]1CN([C@@H](C)CO)C(=O)c2cc(-c3ccc(C#N)cc3)cnc2O[C@H]1CN(C)C(=O)Nc1ccc(C(F)(F)F)cc1", "cytotoxicity call": "inactive"}
{"smiles": "COc1cc(OC)c2c(c1Cl)OC1(C2=O)C(O)=CC(=O)CC1C", "note": "(configuration not stated)", "cytotoxicity call": "inactive"}
{"smiles": "COCC(=O)N1C[C@H](C)[C@H](OC)CN(C)C(=O)c2cc(NC(=O)c3ccc(OC)cc3)ccc2OC[C@@H]1C", "cytotoxicity call": "inactive"}
{"smiles": "COC(=O)c1ccc(Cn2cc(C(=O)NO)nn2)o1", "cytotoxicity call": "inactive"}
{"smiles": "Cc1ccc(S(=O)(=O)Nc2ccc3c(c2)C(=O)N([C@@H](C)CO)C[C@H](C)[C@@H](CN(C)S(=O)(=O)c2ccc(Cl)cc2)OCCCC[C@H](C)O3)cc1", "cytotoxicity call": "active"}
{"smiles": "C[C@@H]1CN([C@H](C)CO)C(=O)c2cc(NC(=O)Cn3cnnn3)ccc2O[C@H]1CN(C)Cc1ccc(C(=O)O)cc1", "cytotoxicity call": "inactive"}
{"smiles": "C[C@@H]1CCCCO[C@H](CN(C)Cc2ccncc2)[C@@H](C)CN([C@H](C)CO)C(=O)c2cc(NC(=O)Nc3ccc(C(F)(F)F)cc3)ccc2O1", "cytotoxicity call": "inactive"}
{"smiles": "NCC[C@H]1CC[C@H](NC(=O)C2CC2)[C@H](CO)O1", "cytotoxicity call": "inactive"}
{"smiles": "N=C(N=C(N)N)N1CCOCC1", "cytotoxicity call": "inactive"}
{"smiles": "C[C@H]1CN([C@@H](C)CO)C(=O)c2cccc(NC(=O)Nc3ccc(C(F)(F)F)cc3)c2O[C@H]1CN(C)Cc1ccc2c(c1)OCO2", "cytotoxicity call": "inactive"}
{"smiles": "C[C@H](CO)N1C[C@H](C)[C@@H](CN(C)S(=O)(=O)c2ccc(Cl)cc2)OCCCC[C@H](C)Oc2ccc(NC(=O)Nc3ccc4c(c3)OCO4)cc2C1=O", "cytotoxicity call": "inactive"}
{"smiles": "NS(=O)(=O)C#Cc1ccccc1", "cytotoxicity call": "active"}
{"smiles": "C[C@H]1CN([C@@H](C)CO)C(=O)c2cc(C#CC3(O)CCCC3)cnc2O[C@H]1CN(C)S(=O)(=O)c1ccc(F)cc1", "cytotoxicity call": "inactive"}
{"smiles": "C[C@@H]1CCCCO[C@H](CN(C)Cc2ccccc2)[C@@H](C)CN([C@@H](C)CO)C(=O)c2cc(NC(=O)Nc3ccc(C(F)(F)F)cc3)ccc2O1", "cytotoxicity call": "active"}
{"smiles": "COc1ccc(NC(=O)Nc2ccc3c(c2)C(=O)N([C@@H](C)CO)C[C@@H](C)[C@@H](CN(C)C(=O)Nc2ccc(C(F)(F)F)cc2)OCCCC[C@@H](C)O3)cc1", "cytotoxicity call": "inactive"}
{"smiles": "C[C@@H]1CCCCO[C@@H](CN(C)S(=O)(=O)c2ccc(F)cc2)[C@H](C)CN([C@H](C)CO)C(=O)c2cc(NC(=O)C3CCCCC3)ccc2O1", "cytotoxicity call": "active"}
{"smiles": "CC(=O)N(O)CCC[C@H]1NC(=O)CNC(=O)CNC(=O)CNC(=O)[C@@H](CCCN(O)C(C)=O)NC(=O)[C@@H](CCCN(O)C(C)=O)NC1=O", "cytotoxicity call": "inactive"}
{"smiles": "O=C(CCCCCC(=O)N/N=C/[C@H](O)[C@H](O)[C@@H](O)[C@@H](O)CO)NO", "cytotoxicity call": "inactive"}
{"smiles": "COc1ccc2cc3[n+](cc2c1OC)CCc1cc2c(cc1-3)OCO2.[Cl-]", "cytotoxicity call": "active"}
{"smiles": "CC(C)(C)Oc1ccc(O)cc1", "cytotoxicity call": "inactive"}
{"smiles": "Cc1ccc(S(=O)(=O)Nc2ccc3c(c2)CC(=O)N([C@H](C)CO)C[C@H](C)[C@@H](CN(C)S(=O)(=O)c2c(C)noc2C)O3)cc1", "cytotoxicity call": "inactive"}
{"smiles": "C[C@@H]1CN([C@@H](C)CO)C(=O)c2cccc(NS(C)(=O)=O)c2O[C@@H]1CN(C)C(=O)Nc1ccc(F)cc1", "cytotoxicity call": "inactive"}
{"smiles": "CCOC(=O)Cn1cc(F)c(=O)[nH]c1=O", "cytotoxicity call": "inactive"}
{"smiles": "C[C@@H]1CN([C@H](C)CO)C(=O)Cc2cc(NC(=O)C3CCCCC3)ccc2O[C@@H]1CN(C)Cc1ccc(-c2ccccc2)cc1", "cytotoxicity call": "active"}
{"smiles": "Cn1cnc(=N)c2[nH]cnc21", "cytotoxicity call": "inactive"}
{"smiles": "C[C@@H]1CN([C@@H](C)CO)C(=O)c2cc(NC(=O)c3ccccc3)ccc2O[C@@H](C)CCCCO[C@@H]1CN(C)CC1CCCCC1", "cytotoxicity call": "inactive"}
{"smiles": "C[C@@H]1CN([C@H](C)CO)C(=O)c2cc(C#Cc3cccnc3)cnc2O[C@@H]1CN(C)S(=O)(=O)c1ccccc1F", "cytotoxicity call": "inactive"}
{"smiles": "CCS(=O)(=O)Nc1ccc2c(c1)C(=O)N(C)[C@H]1CC[C@H](CC(=O)NCc3ccc(OC)cc3)O[C@@H]1CO2", "cytotoxicity call": "inactive"}
{"smiles": "COc1ccc(S(=O)(=O)N[C@H]2CC[C@@H](CCNC(=O)CN3CCOCC3)O[C@H]2CO)cc1", "cytotoxicity call": "inactive"}
{"smiles": "C[C@@H]1CCCCO[C@@H](CN(C)C(=O)C2CCCCC2)[C@@H](C)CN([C@@H](C)CO)C(=O)c2cc(NC(=O)c3ccccc3)ccc2O1", "cytotoxicity call": "inactive"}
{"smiles": "Cn1ccnc1CN1CC[C@]2(COCCN(S(C)(=O)=O)C2)C1", "cytotoxicity call": "inactive"}
{"smiles": "C[C@@H]1CN([C@H](C)CO)C(=O)c2cc(NS(=O)(=O)c3ccccc3)ccc2O[C@@H](C)CCCCO[C@H]1CN(C)S(=O)(=O)c1ccc(Cl)cc1", "cytotoxicity call": "active"}
{"smiles": "COc1ccc(-c2cnc3c(c2)C(=O)N([C@H](C)CO)C[C@@H](C)[C@@H](CN(C)C(=O)Cc2ccccn2)O3)cc1", "cytotoxicity call": "inactive"}
{"smiles": "Cc1cc(OCCCS(C)(=O)=O)cc(C)c1-c1cccc(COc2ccc3c(c2)OC[C@H]3CC(=O)O)c1", "cytotoxicity call": "active"}
{"smiles": "Cn1c(=O)c2c(ncn2CC(=O)N2CCN(c3ccccc3)CC2)n(C)c1=O", "cytotoxicity call": "inactive"}
{"smiles": "C[C@H]1CN([C@@H](C)CO)C(=O)c2cccc(NC(=O)CCCCCC(=O)Nc3ccccc3N)c2O[C@@H]1CN(C)C(=O)Nc1ccc(F)cc1", "cytotoxicity call": "inactive"}
{"smiles": "C[C@@H]1CCCCO[C@@H](CN(C)Cc2ccc(C(=O)Nc3ccccc3N)cc2)[C@@H](C)CN([C@H](C)CO)C(=O)c2cc(NC(=O)Nc3ccccc3)ccc2O1", "cytotoxicity call": "inactive"}
